Our source for the composite z-score and z-score values is PubChem BioAssay.

The structures appear in SMILES notation. The source made the active and inactive calls. Unless noted, no rule for the calls is given here.

The test system of test [1] is XIP peptide (Xip251-270) binding. Nature of the test: small-molecule binders of XIP peptide, primary screen, biochemical, small-molecule microarray, fluorescence 635/667 nm, 0.1 µg/mL protein (AID 1182). Conditions: fluorescent protein binding, 635 nm, higher = more signal, called active from +8 up or from −8 down.
For a further test, the system named is XIP peptide (Xip251-270). Nature of the test: small-molecule binders of XIP peptide, primary screen, biochemical, small-molecule microarray, fluorescence 635/667 nm, 0.5 µg/mL protein (AID 1183). Conditions: small-molecule microarray binding, fluorescence 635 nm; higher = more signal.
The nature of test [2]: Plasmodium falciparum growth inhibition, primary screen, strain 3D7, DAPI fluorescence, 100 nL (AID 1184).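 Also: parasites grown inside human red blood cells in medium with human serum.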 Conditions: P. falciparum 3D7 growth, 3 d, higher = more signal.
The target of test [3] is Homeobox protein Hox-A13 (Mus musculus) (UniProt Q62424). Put plainly: inhibitors of HoxA13-DNA binding, primary screen, biochemical, fluorescence polarization, labeled oligonucleotide (AID 1185). Conditions: 15 min, higher = more signal, called active from +8 up or from −8 down. Background: Fluorescence polarisation rises when a labelled molecule tumbles more slowly, as on binding a larger partner.

Test [4] is described as follows: inhibitors of hydroxyurea-induced Chk1 phosphorylation, primary screen, imaging, HeLa, phospho-Chk1 antibody, percent positive cells (AID 1186). As to conditions: hydroxyurea-induced phospho-Chk1 immunofluorescence imaging, higher = more signal.
A short description of test [5]: inhibitors of hydroxyurea-induced Chk1 phosphorylation, primary screen, imaging, HeLa, phospho-Chk1 nuclear intensity (AID 1187). Conditions: hydroxyurea-induced phospho-Chk1 immunofluorescence imaging, higher = more signal.

Chain of Homeobox protein Hox-A13 (Mus musculus) (Q62424 whole entry, looked up): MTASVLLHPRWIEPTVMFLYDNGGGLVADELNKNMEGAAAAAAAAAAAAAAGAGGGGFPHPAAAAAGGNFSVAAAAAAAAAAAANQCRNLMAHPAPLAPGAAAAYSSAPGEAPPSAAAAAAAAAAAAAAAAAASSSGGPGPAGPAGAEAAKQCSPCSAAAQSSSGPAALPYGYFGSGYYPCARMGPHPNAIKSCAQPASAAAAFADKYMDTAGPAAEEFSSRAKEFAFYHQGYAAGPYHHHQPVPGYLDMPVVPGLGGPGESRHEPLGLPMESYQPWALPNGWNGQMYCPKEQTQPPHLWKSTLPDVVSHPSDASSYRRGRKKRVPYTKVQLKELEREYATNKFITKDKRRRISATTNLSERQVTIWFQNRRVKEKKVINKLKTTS

On to `COCCOC(=O)N1C(=O)[C@@]2(c3cc(C#CCCO)ccc31)[C@H](C(N)=O)[C@H]1C(=O)O[C@H](c3ccccc3)[C@H](c3ccccc3)N1[C@@H]2c1ccccc1OCCO`, for which the composite z-score in test [1] is 1.47 (inactive); in the test with XIP peptide (Xip251-270), 0.832. The z-score in test [2] was -1.31; in test [3] it was -3.88 (inactive); in test [4], 0.0461 (inactive); in test [5], -0.303 (inactive).

In the case of `[N-]=[N+]=Nc1ccccc1C[C@@]1(C(=O)NCc2ccccc2)N=C(c2ccc(OCCCO)cc2)O[C@@H]1c1ccccc1N=[N+]=[N-]`, the results for the composite z-score (in test [1]; in the test on XIP peptide (Xip251-270)) were 1.46 (inactive) and 0.729, respectively. Further, the z-score is -2.76 in test [2], -0.454 (inactive) in test [3], -0.747 (inactive) in test [4] and -1.1 (inactive) in test [5].

For `CC1CC/C=C\[C@H]2OC34C=CCN(Cn5nnc6ccccc65)C(=O)[C@H]3N(CCCCCCO)C(=O)[C@@H]4C2C(=O)O1` (some centres not stated), the composite z-score in test [1] was 0.0152 (inactive); in the test with XIP peptide (Xip251-270) it was 0.217. Also, the z-score was 0.21 in test [2], -3.02 (inactive) in test [3], -0.481 (inactive) in test [4] and -0.521 (inactive) in test [5].

In the case of `O=C1O[C@@H](c2ccccc2)[C@@H](c2ccccc2)N2[C@@H](c3ccc(OCCO)cc3)[C@]3(C(=O)Nc4ccc(C#CC5(O)CCCCCC5)cc43)[C@@H](C(=O)Nc3nc4ccccc4s3)[C@H]12`, the composite z-score was 0.813 (inactive) in test [1] and 0.667 with XIP peptide (Xip251-270). Also, the z-score in test [2] is -1.59; in test [3] it was 1.03 (inactive); in test [4], 0.234 (inactive); in test [5] it was 0.42 (inactive).

As to `CC1=C([C@H](O)CCc2ccccc2)[C@H](CO)n2c(=O)n(-c3ccccc3)c(=O)n2C1`, the results for the composite z-score (in test [1]; in the test with XIP peptide (Xip251-270)) were -0.611 (inactive) and 0.754, respectively. Also, the z-score in test [2] is 0.0483; in test [3], -2.24 (inactive); in test [4] it was -0.773 (inactive); in test [5], -0.906 (inactive).

As for `CC(C)=CCCC(C)=CC(O)C1C=CC2C(=O)NC(=O)C2N1Nc1ccccn1` (configuration not stated), the composite z-score in test [1] was 0.113 (inactive); in the test on XIP peptide (Xip251-270), 0.628. Further, the z-score in test [2] is 0.563; in test [3] it was -4.67 (inactive); in test [4], 0.282 (inactive); in test [5] it was -0.0205 (inactive).

Consider `COC(=O)[C@@]1(Cc2ccc(OC)cc2)[C@H]2c3cc(C(=O)N4CCCC4)n(CCn4cc([N+](=O)[O-])nc4C)c3C[C@H]2CN1C(=O)c1ccccc1`, for which the composite z-score was 1.13 (inactive) in test [1] and 0.359 with XIP peptide (Xip251-270). For the same compound, the z-score in test [2] was -1.73; in test [3], -2.67 (inactive); in test [4], 1.65 (inactive); in test [5], 1.22 (inactive).

Consider `O=C(NCCN1CCOCC1)[C@@H]1c2ccccc2C(=O)N(Cc2ccccc2C(F)(F)F)[C@H]1c1ccc(CO)cc1`, for which the composite z-score in test [1] is 0.3 (inactive); with XIP peptide (Xip251-270), 0.777. In addition, the z-score in test [2] is -1.16; in test [3], -3.55 (inactive); in test [4], 0.126 (inactive); in test [5], 0.371 (inactive).

Consider `CC(C)c1nc2cc(Br)ccc2c(=O)o1`, for which the composite z-score in test [1] was 0.697 (inactive); in the test on XIP peptide (Xip251-270) it was 0.355. Also, the z-score was -0.795 in test [2], -0.27 (inactive) in test [3], -0.0165 (inactive) in test [4] and 0.0785 (inactive) in test [5].

Turning to `O=C1[C@@H]2[C@@H](CC(COc3ccccc3)=C([C@H](O)CCc3ccccc3)[C@@H]2CO)C(=O)N1Cc1ccccc1`, the composite z-score in test [1] was -0.268 (inactive); in the test on XIP peptide (Xip251-270), 0.73. In addition, the z-score in test [2] is -0.0811; in test [3], -6.92 (inactive); in test [4], -0.556 (inactive); in test [5] it was -0.945 (inactive).

Regarding `C[C@@H]1ON(c2ccccc2)[C@H](c2ccccc2)[C@H]1C(=O)O`, the values for the composite z-score (in test [1]; with XIP peptide (Xip251-270)) were -0.117 (inactive) and 0.0627, respectively. Also, the z-score is -0.413 in test [2], -0.711 (inactive) in test [3], 0.0099 (inactive) in test [4] and 0.203 (inactive) in test [5].

As to `COCCCN1C(=O)[C@@]2(c3ccc([N+](=O)[O-])cc3)CC(=O)N(CC34CC5CC(CC(C5)C3)C4)[C@@H]2c2ccc(CO)cc21`, the composite z-score was 0.264 (inactive) in test [1] and 0.578 in the test with XIP peptide (Xip251-270). Also, the z-score was -0.243 in test [2], -0.113 (inactive) in test [3], -0.313 (inactive) in test [4] and -0.793 (inactive) in test [5].

Turning to `COc1ccc([Si](C)(C)[C@@H]2[C@@H](CC(=O)N3Cc4ccccc4C[C@H]3CO)O[C@]3(C(=O)N(Cc4cccc(N5CCOC5=O)c4)c4ccccc43)[C@H]2C)cc1`, the composite z-score was 0.0848 (inactive) in test [1] and 0.672 in the test on XIP peptide (Xip251-270). Besides, the z-score is -2.83 in test [2], -2.49 (inactive) in test [3], -0.34 (inactive) in test [4] and -0.695 (inactive) in test [5].

For `COc1ccc([Si](C)(C)[C@H]2[C@H](CCO)O[C@@]3(C(=O)N(Cc4cccc(N(C=O)c5ccccc5)c4)c4ccccc43)[C@@H]2C)cc1`, the composite z-score in test [1] is 0.293 (inactive); with XIP peptide (Xip251-270) it was 0.665. The z-score in test [2] was -2.57; in test [3] it was -0.557 (inactive); in test [4] it was -1.73 (inactive); in test [5], -0.831 (inactive).

Take `Cc1ccc(S[C@]2(C(=O)NC(C)C)CC(=O)N(C3CCCCC3)[C@@H]2c2ccc(CO)cc2I)cc1`: the composite z-score was 0.814 (inactive) in test [1] and 0.864 in the test on XIP peptide (Xip251-270). Moreover, the z-score in test [2] was -1.31; in test [3], -4.43 (inactive); in test [4] it was 0.243 (inactive); in test [5], 0.202 (inactive).

In the case of `[N-]=[N+]=NCc1ccccc1[C@@H]1OC(c2ccc(OCCCO)cc2)=N[C@]1(Cc1ccccc1N=[N+]=[N-])C(=O)NCC(O)CO` (some centres not stated), the composite z-score in test [1] is 1.45 (inactive); in the test on XIP peptide (Xip251-270), 0.5. In addition, the z-score is -2.31 in test [2], -2.19 (inactive) in test [3], -0.168 (inactive) in test [4] and 0.0749 (inactive) in test [5].

Turning to `C=CC[C@@]12N=C(c3ccc(OCCCO)cc3)O[C@@H]1c1ccccc1N(CCC)C2=O`, the composite z-score in test [1] is 2.48 (inactive); in the test with XIP peptide (Xip251-270), 0.759. Also, the z-score in test [2] is -2.25; in test [3] it was -4.8 (inactive); in test [4], 0.291 (inactive); in test [5] it was 0.58 (inactive).
